Test [1] concerns XIP peptide (Xip251-270) binding. Nature of the test: XIP fragment 251-270 binding compounds – biochemical, small-molecule microarray, fluorescence 635/667 nm, 0.1 µg/mL protein, primary screen (AID 1182). Particulars: fluorescent protein binding, 635 nm, higher = more signal, called active from +8 up or from −8 down.
The next test has as its system XIP peptide (Xip251-270). Description: compounds binding XIP fragment 251-270 – biochemical, small-molecule microarray, fluorescence 635/667 nm, 0.5 µg/mL protein, primary screen (AID 1183). The settings on record: fluorescence 635 nm, higher = more signal.
The nature of test [2]: blood-stage malaria parasite viability loss – strain 3D7, DAPI fluorescence, 100 nL, primary screen (AID 1184).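 Also: parasites grown inside human red blood cells in medium with human serum.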 Particulars: P. falciparum 3D7 growth, 3 d, higher = more signal.
Test [3] deals with Homeobox protein Hox-A13 (Mus musculus) (UniProt Q62424). Description: disruptors of Hoxa13 oligonucleotide interaction – biochemical, fluorescence polarization, labeled oligonucleotide, primary screen (AID 1185). Particulars: Hoxa13:DNA binding, 15 min, higher = more signal, called active from +8 up or from −8 down.
Homeobox protein Hox-A13 (Mus musculus), sequence (Q62424 whole entry, looked up): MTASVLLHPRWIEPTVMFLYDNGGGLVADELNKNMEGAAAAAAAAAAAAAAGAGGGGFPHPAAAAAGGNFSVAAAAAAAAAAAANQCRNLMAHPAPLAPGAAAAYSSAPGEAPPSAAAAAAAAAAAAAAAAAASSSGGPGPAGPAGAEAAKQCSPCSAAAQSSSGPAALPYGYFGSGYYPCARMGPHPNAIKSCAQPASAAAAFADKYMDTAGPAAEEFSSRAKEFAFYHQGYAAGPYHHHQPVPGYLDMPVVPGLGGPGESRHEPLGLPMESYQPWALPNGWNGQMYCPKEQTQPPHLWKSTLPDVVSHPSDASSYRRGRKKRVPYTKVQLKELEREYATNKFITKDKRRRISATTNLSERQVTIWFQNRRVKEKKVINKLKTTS
Test [4] is described as follows: blockers of DNA damage checkpoint Chk1 activation – imaging, HeLa, hydroxyurea, phospho-Chk1 antibody, percent positive cells, primary screen (AID 1186). Particulars: hydroxyurea-induced phospho-Chk1 immunofluorescence imaging, higher = more signal.
Test [5] in a line: blockers of DNA damage checkpoint Chk1 activation – imaging, HeLa, hydroxyurea, phospho-Chk1 nuclear intensity, primary screen (AID 1187). Particulars: hydroxyurea-induced phospho-Chk1 immunofluorescence imaging, higher = more signal.

This is an account of results in PubChem BioAssay.

Molecules are shown by their SMILES. Active and inactive are the calls of the source. Unless noted, no rule for the calls is given here.

Turning to `O=C1OCC=C[C@H]2OC34C=CCN(Cc5ccccc5)C(=O)[C@H]3N(CCCCCO)C(=O)[C@@H]4[C@@H]12` (some centres not stated), the composite z-score in test [1] is 0.211 (inactive); in the test on XIP peptide (Xip251-270) it was -0.85. Besides, the z-score is -1.99 in test [2], -3.21 (inactive) in test [3], 0.729 (inactive) in test [4] and 0.0912 (inactive) in test [5].
Consider `CCCC=C(CCC)[C@@H](NS(=O)(=O)c1ccc(C(F)(F)F)cc1)c1ccc(-c2ccccc2)cc1`, for which the composite z-score was 0.14 (inactive) in test [1] and 0.0936 in the test on XIP peptide (Xip251-270). In addition, the z-score in test [2] is -0.334; in test [3] it was -1.61 (inactive); in test [4] it was -0.208 (inactive); in test [5], -0.144 (inactive).
As for `C[N+](C)(C)CCCCNC(=O)[C@@H]1C[C@@H]2C(=O)N3CCC[C@H]3C(=O)N2[C@@H]1c1cccc(OCCO)c1`, the results for the composite z-score (in test [1]; in the test on XIP peptide (Xip251-270)) were 3.4 (inactive) and 0.839, respectively. Besides, the z-score in test [2] is -0.294; in test [3] it was -1.2 (inactive); in test [4] it was -0.162 (inactive); in test [5], 0.319 (inactive).
Regarding `CCCC=C(CCC)[C@@H](NS(=O)(=O)c1cccc(C(F)(F)F)c1)c1ccc(C(=O)OC)cc1`, the composite z-score in test [1] was 0.0637 (inactive); with XIP peptide (Xip251-270), 0.377. For the same molecule, the z-score in test [2] is 0.551; in test [3], -1.64 (inactive); in test [4] it was 0.0948 (inactive); in test [5] it was -0.275 (inactive).
Turning to `COCCOC(=O)N1C(=O)[C@@]2(c3cc(C#CCCO)ccc31)[C@H](C(=O)N1CCCCCCC1)[C@H]1C(=O)O[C@H](c3ccccc3)[C@H](c3ccccc3)N1[C@@H]2c1ccc(O)cc1`, the composite z-score is 1.48 (inactive) in test [1] and 0.63 in the test on XIP peptide (Xip251-270). In addition, the z-score in test [2] was -0.303; in test [3] it was -0.579 (inactive); in test [4] it was -0.424 (inactive); in test [5] it was -0.457 (inactive).
In the case of `O=C1O[C@@H](c2ccccc2)[C@@H](c2ccccc2)N2[C@@H](c3ccc(O)cc3)[C@]3(C(=O)Nc4ccccc43)[C@@H](C(=O)N3CCN(c4ncccn4)CC3)[C@H]12`, the composite z-score in test [1] is 1.55 (inactive); in the test on XIP peptide (Xip251-270), -0.278. For the same molecule, the z-score is -1.46 in test [2], -2.96 (inactive) in test [3], -0.231 (inactive) in test [4] and -0.242 (inactive) in test [5].
With `O=C1O[C@H](c2ccccc2)[C@H](c2ccccc2)N2[C@H]1[C@@H](C(=O)Nc1nc3ccccc3s1)[C@]1(C(=O)Nc3ccc(C#CC4=CCCCC4)cc31)[C@H]2c1ccccc1OCCO`, the composite z-score in test [1] was 0.0485 (inactive); in the test on XIP peptide (Xip251-270), 0.0555. In addition, the z-score in test [2] was -2.09; in test [3] it was -9.05 (active); in test [4] it was 0.205 (inactive); in test [5], 0.375 (inactive).
For `O=C1C2C=CC(C(O)C#Cc3ccccc3)N(Nc3ccccc3)C2C(=O)N1c1ccccc1` (configuration not stated), the composite z-score was -0.115 (inactive) in test [1] and 0.176 in the test with XIP peptide (Xip251-270). Moreover, the z-score in test [2] is 0.801; in test [3] it was -4.05 (inactive); in test [4], -0.0484 (inactive); in test [5], -0.217 (inactive).
`CC(=O)NCCCC[C@@H]1NC(=O)[C@@H]2C[C@H](C(=O)NCCCCCCN(C)C)[C@H](c3ccc(O)cc3)N2C1=O`: the composite z-score in test [1] was 1.9 (inactive); with XIP peptide (Xip251-270), 0.852. The z-score in test [2] is -0.289; in test [3], -0.0113 (inactive); in test [4], 0.313 (inactive); in test [5] it was 0.54 (inactive).
On to `[N-]=[N+]=NCc1ccccc1C[C@]1(C(=O)N2CCCCC2)N=C(c2ccc(OCCCO)cc2)O[C@H]1c1ccccc1CN=[N+]=[N-]`, for which the results for the composite z-score (in test [1]; in the test with XIP peptide (Xip251-270)) were 1.52 (inactive) and 0.811, respectively. Besides, the z-score in test [2] is -2.32; in test [3], 1.1 (inactive); in test [4] it was -0.0016 (inactive); in test [5], 0.164 (inactive).
As for `COCCOC(=O)N1C(=O)[C@@]2(c3cc(C#CCNC(N)=O)ccc31)[C@H](c1ccc(OCCO)cc1)N1[C@H](c3ccccc3)[C@H](c3ccccc3)OC(=O)[C@H]1[C@@H]2C(=O)N1CCCCCCC1`, the composite z-score in test [1] is 0.067 (inactive); in the test on XIP peptide (Xip251-270), -0.26. The z-score is -2.1 in test [2], -11.3 (active) in test [3], 0.174 (inactive) in test [4] and 0.272 (inactive) in test [5].
Take `COc1cc2c(cc1OC)CN(C(=O)[C@H]1[C@@H]3C(=O)O[C@@H](c4ccccc4)[C@@H](c4ccccc4)N3[C@@H](c3ccc(O)cc3)[C@]13C(=O)Nc1ccc(C#CC4(O)CCCCCC4)cc13)CC2`: the composite z-score in test [1] is 3.38 (inactive); with XIP peptide (Xip251-270), 0.838. In addition, the z-score is -1.51 in test [2], -1.42 (inactive) in test [3], -0.0159 (inactive) in test [4] and 0.0808 (inactive) in test [5].
Turning to `Cc1ccc(N2C(=O)c3ccccc3[C@](C)(C(=O)NCC(C)C)[C@@H]2c2ccc(CO)cc2)nc1`, the composite z-score was -0.223 (inactive) in test [1] and -0.662 in the test on XIP peptide (Xip251-270). Moreover, the z-score in test [2] is 0.11; in test [3], -2 (inactive); in test [4], 0.341 (inactive); in test [5], 0.123 (inactive).
On to `Cc1ccc(S[C@]2(C(=O)NC3CC3)CC(=O)N(Cc3cc(C(F)(F)F)cc(C(F)(F)F)c3)[C@@H]2c2ccc(CO)cc2)cc1`, for which the composite z-score in test [1] was 0.503 (inactive); with XIP peptide (Xip251-270), -0.0124. The z-score in test [2] was -0.442; in test [3] it was -2.7 (inactive); in test [4], -0.144 (inactive); in test [5], -0.0725 (inactive).
Regarding `CC(C)C[C@@H]1NC(=O)[C@H](CC(C)C)NC(=O)[C@@]23C(=O)N[C@@H](Cc4ccccc4)C2[C@H](C)[C@@]2(C)O[C@H]2C3/C=C/CC/C=C/CNC1=O` (some centres not stated), the composite z-score in test [1] was -0.404 (inactive); in the test with XIP peptide (Xip251-270), 0.674. For the same molecule, the z-score was -1.52 in test [2], -6.55 (inactive) in test [3], -0.218 (inactive) in test [4] and -0.0919 (inactive) in test [5].
Regarding `C=CCC(OC(C)=O)[C@@H]1[C@@H](N(Cc2cc3ccccc3o2)C(=O)c2ccc(C)cc2)c2cc(OCCCO)ccc2N1C(=O)c1ccc2ccccc2n1` (some centres not stated), the composite z-score is 0.167 (inactive) in test [1] and -0.442 in the test on XIP peptide (Xip251-270). Also, the z-score in test [2] was -0.863; in test [3], -1.79 (inactive); in test [4], 0.347 (inactive); in test [5], 0.295 (inactive).
With `CC(C)[C@H]1NC(=O)[C@@]23C(=O)N[C@@H](Cc4ccccc4)C2[C@H](C)[C@@]2(C)O[C@H]2C3/C=C/C/C=C\CNC(=O)[C@H](C)NC1=O` (some centres not stated), the figures for the composite z-score (in test [1]; with XIP peptide (Xip251-270)) were -0.311 (inactive) and -0.791, respectively. Also, the z-score in test [2] is -0.162; in test [3] it was -6.31 (inactive); in test [4], 0.126 (inactive); in test [5], 0.42 (inactive).
